{"source": "PubChem BioAssay AID720690", "about": "(Broad Institute, 2013)", "note": "Potency and affinity values are given separately. The source made the active and inactive calls.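 How the source made its calls: active means every repeat run showing a signal drop whose fitted half-maximal concentration is at most twice the top tested concentration; inconclusive means repeat runs disagree, or flat partial drop, or poor fit; inactive means the rest.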", "data": [{"experiment": "HEK293T cytotoxicity, dose response, cytotoxicity control for miR-122 modulator project, cell-based, activator set, cherry-pick (AID 720690)", "details": "HEK293T viability, CellTiter-Glo luminescence, 48 h; series mostly up to 26 µM", "values": [{"smiles": "Cc1cc2[nH]c3c4ccccc4nc(C)c3c2cc1C", "outcome": "inactive"}, {"smiles": "CC(C)C#Cc1ccc2c(c1)O[C@H](CN(C)C(=O)c1ccncc1)[C@H](C)CN([C@@H](C)CO)S2(=O)=O", "outcome": "inactive"}, {"smiles": "COc1ccc(-c2oc3ncnc(NCCCN4CCOCC4)c3c2-c2ccc(OC)cc2)cc1", "outcome": "inactive"}, {"smiles": "O=C(COC(=O)c1ccccc1)Nc1cc(Cl)ccc1Oc1ccccc1", "outcome": "inactive"}, {"smiles": "COc1cccc(CNC(=O)C[C@@H]2CC[C@@H]3[C@H](COc4ccc(NC(C)=O)cc4C(=O)N3C)O2)c1", "outcome": "inactive"}, {"smiles": "CN1C(=O)c2cc(NC(=O)c3ccccc3F)ccc2OC[C@H]2O[C@H](CC(=O)NCc3ccc4c(c3)OCO4)CC[C@@H]21", "outcome": "inactive"}, {"smiles": "C[C@H](CO)N1C[C@H](C)[C@H](CN(C)C(=O)NC2CCCCC2)Oc2ncc(-c3cccc(C(F)(F)F)c3)cc2C1=O", "outcome": "inactive"}, {"smiles": "COc1cccc(-c2nc(NCCN3CCOCC3)c3ccccc3n2)c1O", "outcome": "inactive"}, {"smiles": "COC(=O)c1nn(-c2ccccc2)c(Sc2ccc(Cl)cc2)c1/C=N/O", "outcome": "inactive"}, {"smiles": "CN1C[C@@H]2[C@H](c3ccccc31)[C@@H](CO)N2C(=O)Nc1ccccc1", "outcome": "inactive"}, {"smiles": "CCCNC(=O)C[C@H]1CC[C@@H]2[C@@H](COc3ccc(NC(=O)c4ccc5c(c4)OCO5)cc3C(=O)N2C)O1", "outcome": "inactive"}, {"smiles": "CN1C(=O)c2cc(NC(=O)Nc3cccc(Cl)c3)ccc2OC[C@H]2O[C@H](CC(=O)NCCc3ccncc3)CC[C@H]21", "outcome": "inactive"}, {"smiles": "COCC(=O)N1C[C@H]2[C@@H](c3ccccc31)[C@H](CO)N2C(=O)Nc1ccccc1Cl", "outcome": "inactive"}, {"smiles": "O=c1c2cc(N3CCOCC3)ccc2[nH]c(=S)n1CCCN1CCCC1", "outcome": "inactive"}, {"smiles": "CCOC(=O)c1ccc(NC(=O)c2ccc(CN3CCOCC3)cc2)cc1", "outcome": "inactive"}, {"smiles": "CO[C@@H]1CN(C)C(=O)c2ccc(NS(=O)(=O)c3ccc(C)cc3)cc2OC[C@@H](C)N(C(=O)NC(C)C)C[C@H]1C", "outcome": "inactive"}, {"smiles": "CN1CCN(C(=O)C[C@H]2CC[C@@H]3[C@H](COc4ccc(NC(=O)c5cccs5)cc4C(=O)N3C)O2)CC1", "outcome": "inactive"}, {"smiles": "CC(=O)N1[C@H](CO)[C@@H](c2ccccc2)[C@H]1CN(C(=O)NC(C)C)C1CCCC1", "outcome": "inactive"}, {"smiles": "C[C@H](CO)N1C[C@H](C)[C@H](CN(C)C(=O)Nc2ccc3c(c2)OCO3)Oc2ncc(-c3cccc(C(F)(F)F)c3)cc2C1=O", "outcome": "inactive"}, {"smiles": "CN1C(=O)c2cc(NC(=O)c3cccc(F)c3)ccc2OC[C@H]2O[C@H](CC(=O)NC3CCC3)CC[C@H]21", "outcome": "inactive"}, {"smiles": "O=C(NCCCN1CCCC1)c1ccc(CSCc2cccc(Cl)c2)o1", "outcome": "inactive"}, {"smiles": "CCCC(=O)Nc1ccc2c(c1)C(=O)N(C)[C@@H]1CC[C@H](CC(=O)Nc3cn(C)nc3C)O[C@@H]1CO2", "outcome": "inactive"}, {"smiles": "Cc1ccccc1NCN1C(=O)C2C3C=CC(C3)C2C1=O", "note": "(stereo unspecified)", "outcome": "inactive"}, {"smiles": "COCC(=O)Nc1ccc2c(c1)C(=O)N(C)[C@@H]1CC[C@@H](CC(=O)NCCCN(C)C)O[C@@H]1CO2", "outcome": "inactive"}, {"smiles": "O=C(Nc1ccc(CN2CCOCC2)cc1)c1ccc(-c2ccc(Cl)cc2Cl)o1", "outcome": "inactive"}, {"smiles": "Nc1ccc(Oc2ccc(Br)cc2)cc1", "outcome": "inactive"}, {"smiles": "C/C=C/c1ccc([C@@H]2[C@@H](CN(C)C(=O)CC)N(C(=O)NC(C)C)[C@H]2CO)cc1", "outcome": "inactive"}, {"smiles": "COCC(=O)N1[C@H](CO)[C@H]2c3ccccc3N(C(=O)c3ccccc3F)C[C@H]21", "outcome": "inactive"}, {"smiles": "CCN(C[C@@H]1[C@@H](c2ccccc2)[C@@H](CO)N1S(C)(=O)=O)C(=O)C1CC1", "outcome": "inactive"}, {"smiles": "COCCNC(=O)C[C@@H]1CC[C@@H]2[C@H](COc3ccc(NS(=O)(=O)c4ccc(Cl)cc4)cc3C(=O)N2C)O1", "outcome": "inactive"}, {"smiles": "CN1C(=O)c2cc(NC(=O)Nc3ccccc3F)ccc2OC[C@@H]2O[C@H](CC(=O)O)CC[C@@H]21", "outcome": "inactive"}, {"smiles": "CCC(=O)N1[C@H](CO)[C@H](c2ccccc2)[C@@H]1CN(CC)C(=O)c1ccccc1", "outcome": "inactive"}, {"smiles": "COC(=O)C[C@@H]1CC[C@@H]2[C@H](COc3ccc(NS(=O)(=O)c4ccc(F)cc4)cc3C(=O)N2C)O1", "outcome": "inactive"}, {"smiles": "CCNC(=O)Nc1ccc2c(c1)C(=O)N(C)[C@H]1CC[C@H](CC(=O)NCc3ccccc3F)O[C@H]1CO2", "outcome": "inactive"}, {"smiles": "C/C=C/c1ccc([C@H]2[C@@H](CO)N(C(C)=O)[C@@H]2CN(C(=O)COC)C(C)C)cc1", "outcome": "inactive"}, {"smiles": "CN1C(=O)c2cc(NC(=O)c3cccc(F)c3)ccc2OC[C@@H]2O[C@H](CC(=O)NC3CCC3)CC[C@@H]21", "outcome": "inactive"}]}]}
